# DAX1 inh-1: inhibitors of DAX1 repression of SF-1 activated StAR promoter. inhibition, % at 6.8 µM. 370,000 compounds, 1.1% hits. HEK293T StAR-luciferase reporter, SF-1/DAX-1 repression relief. AID 652010;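 active = inhibition above the mean over all tested compounds plus 3 SD, cut at about 3.6% in these data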;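 note: higher inhibition means more luminescence from relief of DAX-1 repression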
# hcDAF12 agonist: activators of H. contortus DAF-12 nuclear receptor; HEK293 hcDAF-12 lit1-tk-luc reporter, luminescence; 0% DMSO, 100% Δ7-dafachronic acid; activation, % at 6.8 µM; 370,000 compounds, 1.4% hits; AID 652067;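 active = activation above the mean of all tested compounds plus 3 SD, cut at about 5.5% in these data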
# hgDAF-12 ag: activates the H. glycines DAF-12 receptor ligand-binding domain; HEK293 GAL4-hgDAF12 UAS-luciferase reporter, agonist luminescence; normalized to butyrate control; activation, % at 6.8 µM; 370,000 compounds, 1.8% hits; AID 687014;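 active = activation above a cutoff set at the mean of all screened compounds plus 3 SD, cut at about 10% in these data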
# PolyA inhibitor: blocks polyadenylation in yeast reporter cells; activity score, % at 12 µM; 300,000 compounds, 0.02% hits; S. cerevisiae SKY197-pL101 polyadenylation reporter, beta-gal luminescence; efflux-impaired pdr1/pdr3 knockout yeast; score 100 = 6 SD above DMSO; AID 1875;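 active = lowest replicate activity score at least 50, where 100 means six control SD above control mean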;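 note: yeast exposed to compound for 9 h at 30 °C; higher score means more reporter readthrough which indicates perturbed polyadenylation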
# ssDAF-12 act: activates DAF-12 receptor from parasite S. stercoralis | HEK293 ssDAF-12/GRIP1 lit1-tk-luc reporter, luminescence; % of 3 µM dafachronic acid response | activation, % at 6.8 µM | 370,000 compounds, 1% hits | AID 652126;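 active = activation above the mean over all tested compounds plus 3 SD, cut at about 0.9% in these data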
# DAX1 inh-2: inhibits human nuclear receptor DAX1 | P51843 | HEK293 Gal4-DAX1 luciferase reporter, luminescence | inhibition, % at 6.75 µM | 340,000 compounds, 0.99% hits | AID 504766;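 active = inhibition above the mean over all tested compounds plus 3 SD, cut at about 4.2% in these data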;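 note: inhibition shows as a rise in luminescence from relieved DAX1 repression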
# DAX1 inh confirm: confirmation of human DAX1 (NR0B1) inhibitors; shares compounds with DAX1 inh-1; HEK293T StAR-promoter luciferase reporter, SF-1/DAX-1 repression; inhibition, % at 6.8 µM; 2,400 compounds, 87% hits;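 active = inhibition above the average of every tested compound plus 3 SD, cut at about 3.8% in these data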;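 note: active compounds raise luminescence by relieving repression of the StAR reporter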
# Target sequence (P51843 whole entry, looked up): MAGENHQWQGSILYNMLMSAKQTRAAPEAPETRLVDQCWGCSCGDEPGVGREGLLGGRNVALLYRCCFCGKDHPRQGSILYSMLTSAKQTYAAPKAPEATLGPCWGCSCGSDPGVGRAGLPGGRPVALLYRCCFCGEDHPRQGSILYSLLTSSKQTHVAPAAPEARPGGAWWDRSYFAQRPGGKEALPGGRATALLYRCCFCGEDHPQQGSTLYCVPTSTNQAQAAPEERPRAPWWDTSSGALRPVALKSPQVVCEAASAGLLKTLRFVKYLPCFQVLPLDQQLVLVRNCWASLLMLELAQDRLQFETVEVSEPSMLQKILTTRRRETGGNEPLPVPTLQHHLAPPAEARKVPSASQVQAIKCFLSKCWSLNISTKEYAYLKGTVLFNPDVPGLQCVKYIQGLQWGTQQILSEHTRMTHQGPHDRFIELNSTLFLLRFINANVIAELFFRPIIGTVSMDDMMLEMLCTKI
# SF1 mutant ctr: nonselective inhibitor or artifact in SF-1 mutant DAX1 counter-screen; shares compounds with DAX1 inh-1; HEK293 StAR-luciferase, SF-1 AF2 mutant, luminescence; inhibition, % at 6.8 µM; 2,400 compounds, 78% hits; AID 652136;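 active = inhibition above the mean of all tested compounds plus 3 SD, cut at about 3% in these data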
# LXR ag: activates human LXR-beta, counter-screen for hcDAF-12 agonists. shares compounds with hcDAF12 agonist. 3,400 tested, under 10 active. HEK293 Gal4-LXR tk-luc reporter, luminescence, 24 h; normalized: DMSO 0%, positive control 100%. activation, % at 6.8 µM;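 active = mean percent activation of the reporter above a cutoff set as the average over tested compounds plus their standard deviation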
# hcDAF12 conf: confirmation of H. contortus DAF-12 agonists | shares compounds with hcDAF12 agonist | HEK293 hcDAF-12 lit1-tk-luc reporter, luminescence; % of Δ7-dafachronic acid response | activation, % at 6.8 µM | 3,400 compounds, 61% hits;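 active = mean activation across triplicate tests above the threshold derived from the earlier primary screen, cut at about 5.5% in these data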
# Hits are given with their value; 0 = inactive; - = no result shown. Hits are enriched below; roughly 4.1% of the tested compounds scored in any of these assays.
SMILES,DAX1 inh-1,hcDAF12 agonist,hgDAF-12 ag,PolyA inhibitor,ssDAF-12 act,DAX1 inh-2,DAX1 inh confirm,SF1 mutant ctr,LXR ag,hcDAF12 conf
Cc1cccc(C(=O)Nc2ccn(C)n2)c1,4.9,0,0,-,0,0,5.8,3.0,-,-
NC(=O)c1c(NC(=O)c2cc3ccccc3o2)sc2c1CCC2,4.8,9.9,13,0,1.9,0,14,7.6,0,15
CCOc1ccc(CNC(=O)CCCOc2cc(=O)n(C)c3ccccc23)cc1,0,0,0,0,0,0,-,-,-,-
Cc1cccc(-c2noc(CCC(=O)N3CCN(c4cc(C)ccc4C)CC3)n2)c1,6.3,0,0,-,0,0,6.0,3.9,-,-
O=C(O)c1c(Cl)nc2ccccn12,0,0,0,0,0,0,-,-,-,-
COc1ccc(OC)c(NC(=O)COC(=O)/C=C/c2ccco2)c1,0,0,0,-,0,0,-,-,-,-
COc1ccc(CCN2CCCC(CN(C)C(=O)c3ccoc3)C2)cc1 (stereo not given),10.0,7.2,12.6,0,0,0,8.8,5.5,0,0
CCCCc1nc2cc(C(=O)N(C)C3CCOCC3)ccc2o1,4.6,7.6,0,0,0,0,5.5,6.8,0,0
CCCCc1nc2cc(C(=O)N3CCC[C@H]3CO)ccc2o1,0,0,0,0,0,0,-,-,-,-
O=C(CCN1C(=O)/C(=C\C=C\c2ccccc2)SC1=S)Nc1cccc(C(=O)O)c1,4.9,0,0,0,0,0,6.2,0,-,-
Cc1cccc(C)c1OCc1cc(C(=O)N2CCC[C@H]2C(N)=O)no1,0,0,0,0,0,0,-,-,-,-
Cc1ccc([N+](=O)[O-])c(OCCN2CCNCC2)c1,0,0,0,0,0,0,-,-,-,-
CCOC(=O)c1sc2nc(N3CCOCC3)c3c(c2c1N)CC(C(C)C)OC3 (stereo not given),0,0,0,0,0,0,-,-,-,-
O=C(CCN1CCCC1)Nc1cccc(Br)c1,0,0,0,0,0,0,-,-,-,-
Cc1cc(Br)cn2c(Cc3ccccc3C(F)(F)F)c(-c3cccc(Cl)c3)nc12,0,0,0,-,0,-,-,-,-,-
CC(=O)Nc1cnc(-c2ccc3c(c2)OCO3)cn1,4.8,0,12,-,0,-,9.0,5.7,-,-
O=C(O)c1cc(/C=C/c2ccc(N3CCOCC3)cc2)nc2ccccc12,5.5,0,0,-,0,0,7.2,0,-,-
CCCCc1nc2cc(C(=O)N(C)CCc3cn[nH]c3)ccc2o1,0,0,0,0,0,0,-,-,-,-
Oc1ccccc1-c1cc(-c2ccccc2)no1,6.2,22.5,14.5,0,4.8,0,19.8,13.8,0,18.6
COCCC(=O)N1CCC(Oc2ccc(C(=O)NCCn3cccn3)cc2)CC1,0,0,0,0,0,0,-,-,-,-
CCCn1c(SCc2nc3ccccc3s2)n[nH]c1=O,4.8,12.0,11.2,0,1.5,0,8.4,5.0,0,10.8
CCOc1ccc(NS(=O)(=O)c2ccc(C(=O)NCC3(N(C)C)CCCCC3)cc2)cc1,0,0,0,0,0,0,-,-,-,-
CCOC(=O)N1CCN(C(=O)c2ccc3oc(CCCc4ccccc4)nc3c2)CC1,5.2,0,0,0,0,0,6.0,0,-,-
CCCCOCCCNC(=O)C[C@@H]1C(=O)N(CCc2ccc(Cl)cc2)C2=CCCC[C@]21C(=O)OCC,0,0,0,-,0,-,-,-,-,-
Cn1cc(Cl)c(C(=O)Nc2nc3ccccc3s2)n1,7.0,20.9,19.0,0,3.3,0,14.3,7.3,0,17.9
SMILES,DAX1 inh-1,hcDAF12 agonist,hgDAF-12 ag,PolyA inhibitor,ssDAF-12 act,DAX1 inh-2,DAX1 inh confirm,SF1 mutant ctr,LXR ag,hcDAF12 conf
Clc1ccccc1/C=N/NC1=Nc2cccc3cccc1c23,4.6,16.4,18.4,0,2.8,4.3,18.5,8.0,0,14.5
O=C(NCCc1ccc(F)cc1)c1ccc2c(=O)n3c(nc2c1)CCC3,6.3,0,0,0,0,0,0,3.4,-,-
CCN(C(=O)CN1C(=O)S/C(=C\c2cccc(OC)c2)C1=O)C1CCS(=O)(=O)C1 (stereo not given),0,0,0,0,0,0,-,-,-,-
O=C(NN=C1c2ccccc2-c2ccccc21)c1ccccc1,0,0,0,0,0,0,-,-,-,-
Cc1ccc2oc(C(=O)NCCC3CCCCO3)c(C)c2c1 (stereo not given),10.2,8.5,12.8,0,0,0,7.5,4.2,0,14.2
Cc1ccc2nc(CSc3nc(C)cc(C)c3C#N)[nH]c2c1,5.8,16.9,0,0,2.0,0,13.5,7.4,0,20.4
C[C@H]1[C@@H](OC(=O)N2CCCC2)CC[C@@]23CCCN2C(=O)CCC[C@@H]13,-,0,0,-,0,-,-,-,-,-
O=C1c2ccccc2S(=O)(=O)N1CC1CC(c2ccccc2Cl)=NO1 (stereo not given),5.5,8.7,15.4,0,0,0,11.0,8.1,0,13.2
C/C(=N\NC(=O)c1ccco1)c1cc2ccccc2o1,0,0,0,0,0,0,-,-,-,-
O=C1C(=C2CCc3ccccc32)Cc2ccccc21,7.1,15,21,-,2.3,-,16,9.0,0,21
O=C(O)c1[nH]c2ccccc2c1C(c1c(F)cccc1Cl)c1c(C(=O)O)[nH]c2ccccc12,0,0,0,0,0,0,-,-,-,-
CC(C)C(NC(=O)c1ccccc1)C(=O)OCC(=O)N1CCN(c2ccccc2)CC1 (stereo not given),0,0,0,-,0,0,-,-,-,-
O=C(NCc1ccccc1)c1ccc2c(=O)n3c(nc2c1)CCCCC3,0,0,0,0,0,0,-,-,-,-
Fc1cccc(F)c1/C=C/c1ccc2ccccc2n1,5.7,23.0,20.1,0,2.7,0,15.8,8.4,0,22.9
Nc1ccn([C@@H]2O[C@H](C(=O)Nc3ccc(C(=O)N4CCCCC4)cc3)[C@@H](O)[C@H]2O)c(=O)n1,0,0,0,-,0,-,-,-,-,-
COc1ccccc1-c1csc(C(O)c2ccccc2)n1 (stereo not given),0,0,0,-,0,-,-,-,-,-
Cc1ccccc1CN1C(=O)CN(S(C)(=O)=O)CC1(C)C(=O)NCc1ccccc1 (stereo not given),0,0,0,-,0,-,-,-,-,-
C/C(=N\Nc1ccc(C(=O)O)cc1)c1ccc(Br)cc1,5.1,12,19,0,0,0,16,5.3,0,14
Cc1ccc(C(=O)OCc2cc(=O)n3c(C)csc3n2)s1,4.8,0,0,-,0,0,0,0,-,-

# Bioassay records deposited in PubChem by several laboratories.
